Data on 26 compounds can be found in PubChem BioAssay.

Activity calls are given as the source filed them. Unless noted, the rule behind the calls is not given here.

The test system of assay [1] is XIP peptide (Xip251-270) binding. Description: XIP fragment 251-270 binding compounds – biochemical, small-molecule microarray, fluorescence 635/667 nm, 0.1 µg/mL protein, primary screen (AID 1182). The settings on record: fluorescent protein binding, 635 nm, higher = more signal, called active from +8 up or from −8 down.
Assay [2] relates to XIP peptide (Xip251-270). Description: compounds binding XIP fragment 251-270 – biochemical, small-molecule microarray, fluorescence 635/667 nm, 0.5 µg/mL protein, primary screen (AID 1183). The note with it: fluorescence 635 nm, higher = more signal.
Assay [3] can be described thus: blood-stage malaria parasite viability loss – strain 3D7, DAPI fluorescence, 100 nL, primary screen (AID 1184).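 Note: parasites grown inside human red blood cells in medium with human serum.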 The settings on record: P. falciparum 3D7 growth, 3 d, higher = more signal.
Assay [4] has as its target Homeobox protein Hox-A13 (Mus musculus) (UniProt Q62424). The experiment in a line: disruptors of Hoxa13 oligonucleotide interaction – biochemical, fluorescence polarization, labeled oligonucleotide, primary screen (AID 1185). The note with it: Hoxa13:DNA binding, 15 min, higher = more signal, called active from +8 up or from −8 down.
A short description of assay [5]: blockers of DNA damage checkpoint Chk1 activation – imaging, HeLa, hydroxyurea, phospho-Chk1 antibody, percent positive cells, primary screen (AID 1186). The note with it: hydroxyurea-induced phospho-Chk1 immunofluorescence imaging, higher = more signal.
The nature of assay [6]: blockers of DNA damage checkpoint Chk1 activation – imaging, HeLa, hydroxyurea, phospho-Chk1 nuclear intensity, primary screen (AID 1187). The settings on record: hydroxyurea-induced phospho-Chk1 immunofluorescence imaging, higher = more signal.

Homeobox protein Hox-A13 (Mus musculus), sequence (Q62424 whole entry, looked up): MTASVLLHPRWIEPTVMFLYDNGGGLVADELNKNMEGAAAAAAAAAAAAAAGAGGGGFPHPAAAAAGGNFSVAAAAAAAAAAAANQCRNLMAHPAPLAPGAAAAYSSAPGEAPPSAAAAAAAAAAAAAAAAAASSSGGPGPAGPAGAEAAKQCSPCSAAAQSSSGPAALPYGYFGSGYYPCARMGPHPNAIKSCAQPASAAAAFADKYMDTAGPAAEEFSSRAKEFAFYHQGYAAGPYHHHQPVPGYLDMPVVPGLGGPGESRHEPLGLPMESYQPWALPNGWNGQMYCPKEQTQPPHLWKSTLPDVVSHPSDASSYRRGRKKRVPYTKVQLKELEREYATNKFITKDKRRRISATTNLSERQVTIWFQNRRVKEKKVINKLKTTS

`C=CC(=C)[C@H]1Oc2ccccc2S(=O)(=O)N2CCC[C@@H]12`: the composite z-score is 0.323 (inactive) in assay [1] and -0.253 in assay [2]. Moreover, the z-score in assay [3] was -0.0753; in assay [4], -1.9 (inactive); in assay [5], 0.142 (inactive); in assay [6], 0.342 (inactive).

In the case of `CC(C)C(CO)N1C(=O)[C@@H]2C3C(=O)OCCC/C=C\[C@H]3OC23C=CCN(CCN2CCOCC2)C(=O)[C@@H]13` (stereo partly specified), the composite z-score in assay [1] is -0.0949 (inactive); in assay [2], -0.816. The z-score in assay [3] was 1.17; in assay [4] it was -7 (inactive); in assay [5] it was 0.248 (inactive); in assay [6] it was -0.0469 (inactive).

`N#Cc1ccc(NN2C(C(O)C(c3ccccc3)c3ccccc3)C=CC3C(=O)N(c4ccccc4)C(=O)C32)cc1` (stereo unspecified): the composite z-score in assay [1] is 0.424 (inactive); in assay [2], 0.646. For the same compound, the z-score was -0.231 in assay [3], 1.55 (inactive) in assay [4], 0.377 (inactive) in assay [5] and 0.484 (inactive) in assay [6].

As for `C=C(CCCC)/C(=C/C[C@@H](OC(=O)c1ccncc1)c1ccc(OCCO)cc1)c1cc(C(=O)OC)ccc1OC`, the composite z-score in assay [1] is 0.35 (inactive); in assay [2] it was 0.565. For the same compound, the z-score in assay [3] is -2.8; in assay [4], -3.62 (inactive); in assay [5] it was -0.377 (inactive); in assay [6], 0.106 (inactive).

With `COC(=O)C(CC#Cc1ccc2c(c1)[C@]1(C(=O)N2)[C@H](c2ccc(OCCO)cc2)N2[C@H](c3ccccc3)[C@H](c3ccccc3)OC(=O)[C@H]2[C@@H]1C(=O)N1CCc2cc(OC)c(OC)cc2C1)C(=O)OC`, the figures for the composite z-score in assay [1] and in assay [2] were 0.0734 (inactive) and 0.78, respectively. Also, the z-score in assay [3] is -2; in assay [4], -1.29 (inactive); in assay [5] it was 0.192 (inactive); in assay [6], 0.492 (inactive).

`NCCCCCNC(=O)[C@@H]1C[C@@H]2C(=O)N[C@@H](Cc3ccccc3)C(=O)N2[C@@H]1c1ccc(O)cc1`: the composite z-score in assay [1] was 0.632 (inactive); in assay [2] it was 0.549. The z-score in assay [3] is 1.35; in assay [4], -1.87 (inactive); in assay [5], 0.296 (inactive); in assay [6], 0.204 (inactive).

Regarding `C=CCOC(=O)[C@@H]1[C@H]2C(=O)O[C@H](c3ccccc3)[C@H](c3ccccc3)N2[C@H](c2ccc(OCCOC(=O)[C@H]3C[C@H]4C(=O)N5CCC[C@H]5C(=O)N4[C@H]3c3ccc(O)cc3)cc2)[C@@]12C(=O)Nc1ccc(I)cc12`, the composite z-score in assay [1] is 1.93 (inactive); in assay [2] it was 0.833. The z-score in assay [3] was -1.56; in assay [4], 1.53 (inactive); in assay [5], -0.0415 (inactive); in assay [6], 0.0454 (inactive).

On to `COc1cc(C(O)C2C=CC3C(=O)NC(=O)C3N2Nc2ccccn2)cc(OC)c1OC` (stereo unspecified), for which the composite z-score in assay [1] was -0.0962 (inactive); in assay [2] it was 0.405. In addition, the z-score in assay [3] is 1.26; in assay [4] it was -2.19 (inactive); in assay [5] it was 0.209 (inactive); in assay [6], 0.228 (inactive).

Consider `CCCC[C@@H]1C[C@H]1[C@@H](NC(=O)C(C)(C)C)c1ccc(C(F)(F)F)cc1`, for which the composite z-score in assay [1] was 0.503 (inactive); in assay [2], 0.414. In addition, the z-score in assay [3] is -0.948; in assay [4], 1.43 (inactive); in assay [5], -0.109 (inactive); in assay [6], -0.236 (inactive).

On to `O=C(c1ccccc1)N1Cc2ccccc2C[C@@]2(COC(c3ccc(OCCCO)cc3)=N2)C1=O`, for which the composite z-score in assay [1] was 1.45 (inactive); in assay [2], 0.751. Moreover, the z-score in assay [3] is -2.26; in assay [4], -4.77 (inactive); in assay [5], -0.221 (inactive); in assay [6], 0.159 (inactive).

For the compound `COCCCNC(=O)[C@]1(CCC(=O)OC(C)(C)C)N=C(c2ccc(OCCCO)cc2)O[C@@H]1c1ccccc1CN=[N+]=[N-]`, the figures for the composite z-score in assay [1] and in assay [2] were -0.0552 (inactive) and 0.848, respectively. Further, the z-score in assay [3] is -2.08; in assay [4] it was -6.66 (inactive); in assay [5], -0.113 (inactive); in assay [6], -0.534 (inactive).

Turning to `[N-]=[N+]=Nc1ccccc1[C@@H]1OC(c2ccc(OCCCO)cc2)=N[C@]1(CCS(=O)(=O)c1ccccc1)C(N)=O`, the composite z-score in assay [1] was 1 (inactive); in assay [2], 0.629. Further, the z-score in assay [3] was -2.04; in assay [4], -4.11 (inactive); in assay [5] it was -0.154 (inactive); in assay [6], -0.0216 (inactive).

Regarding `C=CC1(C(=O)OC)CC=C(C(=O)OC)CC1` (stereo unspecified), the composite z-score in assay [1] is 0.552 (inactive); in assay [2], 0.992. The z-score was 0.928 in assay [3], -1.09 (inactive) in assay [4], -1.36 (inactive) in assay [5] and -1.26 (inactive) in assay [6].

Turning to `CCOC(=O)C1=CC[C@@H](c2ccccc2)N(S(=O)(=O)c2ccc(C)cc2)[C@H]1c1ccccc1C`, the composite z-score is -0.164 (inactive) in assay [1] and 0.291 in assay [2]. The z-score is -1.71 in assay [3], -0.813 (inactive) in assay [4], 0.023 (inactive) in assay [5] and 0.112 (inactive) in assay [6].

Regarding `O=C1NC(=O)C2C1C=CC(C(O)c1cc(C(F)(F)F)cc(C(F)(F)F)c1)N2Nc1ccccn1` (stereo unspecified), the figures for the composite z-score in assay [1] and in assay [2] were 0.604 (inactive) and 0.797, respectively. Besides, the z-score in assay [3] is -0.352; in assay [4], -3.28 (inactive); in assay [5] it was 0.429 (inactive); in assay [6], 0.178 (inactive).

As to `CCC(CC)C(O)C1C=CC2C(=O)NC(=O)C2N1Nc1ccc(Cl)cc1Cl` (stereo unspecified), the composite z-score in assay [1] was 0.625 (inactive); in assay [2] it was 0.587. In addition, the z-score in assay [3] is -0.225; in assay [4], -4.8 (inactive); in assay [5], 0.724 (inactive); in assay [6] it was 0.786 (inactive).

For `COC(=O)[C@H](Cc1ccccc1)N1CC2=C[C@@H](C3CC3)n3c(=O)n(C)c(=O)n3[C@H]2[C@@H]1[C@@H](O)Cc1ccccc1`, the values for the composite z-score in assay [1] and in assay [2] were 0.475 (inactive) and 0.259, respectively. In addition, the z-score in assay [3] was -0.863; in assay [4] it was -7.37 (inactive); in assay [5] it was 0.183 (inactive); in assay [6], 1.5 (inactive).

For `COC(=O)[C@@]1(Cc2ccc(OC)cc2)[C@@H]2C(=CC(=O)[C@H]2CC(=O)C(=O)N2CCCC2)CN1C(=O)c1ccccc1`, the composite z-score is -0.406 (inactive) in assay [1] and 0.161 in assay [2]. Besides, the z-score is -0.918 in assay [3], -2.39 (inactive) in assay [4], -0.0101 (inactive) in assay [5] and -0.277 (inactive) in assay [6].

Consider `COc1cc(NN2C(C(O)c3ccco3)C=CC3C(=O)N(c4ccccc4)C(=O)C32)cc(OC)c1OC` (stereo unspecified), for which the composite z-score in assay [1] is 0.318 (inactive); in assay [2] it was 0.737. The z-score was -0.372 in assay [3], -3.83 (inactive) in assay [4], 0.153 (inactive) in assay [5] and -0.416 (inactive) in assay [6].

`CC(C)N1C(=O)C[C@@](C(=O)NCC(F)(F)F)(c2ccc([N+](=O)[O-])cc2)[C@H]1c1ccc(CO)cc1`: the results for the composite z-score in assay [1] and in assay [2] were 0.0334 (inactive) and 0.202, respectively. Besides, the z-score in assay [3] was -1.38; in assay [4] it was -2.67 (inactive); in assay [5], -0.317 (inactive); in assay [6], -0.273 (inactive).

With `CCCC[C@@H]1C[C@H]1[C@@H](NC(=O)c1ccco1)c1ccccc1C(F)(F)F`, the composite z-score is 0.259 (inactive) in assay [1] and -0.623 in assay [2]. The z-score was -0.7 in assay [3], 2.24 (inactive) in assay [4], 0.445 (inactive) in assay [5] and -0.353 (inactive) in assay [6].

On to `COC(=O)[C@@]1(Cc2ccc(F)cc2)[C@H]2c3cc(C(=O)N(C)C)n(Cc4ccc(Cl)c(C(F)(F)F)c4)c3C[C@H]2CN1C(=O)c1ccccc1`, for which the composite z-score was -0.512 (inactive) in assay [1] and 0.503 in assay [2]. In addition, the z-score in assay [3] is -1.6; in assay [4], -2.75 (inactive); in assay [5] it was 1.09 (inactive); in assay [6], 0.528 (inactive).

`COCCOC(=O)N1C(=O)[C@@]2(c3cc(C#Cc4ccc(OC)cc4)ccc31)[C@H](c1ccc(OCCO)cc1)N1[C@H](c3ccccc3)[C@H](c3ccccc3)OC(=O)[C@H]1[C@@H]2C(=O)N1CCN(c2ncccn2)CC1`: the composite z-score was 0.0039 (inactive) in assay [1] and 0.695 in assay [2]. Also, the z-score is -1.84 in assay [3], 0.99 (inactive) in assay [4], 0.13 (inactive) in assay [5] and 0.436 (inactive) in assay [6].

Take `COC(=O)[C@@]1(Cc2ccc(F)cc2)[C@H]2c3cc(C(=O)N(C)C)n(Cc4cc(F)c(F)c(F)c4)c3C[C@H]2CN1C(=O)c1ccccc1`: the composite z-score in assay [1] was 0.0639 (inactive); in assay [2], 0.626. Further, the z-score in assay [3] was -1.66; in assay [4] it was -3.48 (inactive); in assay [5] it was 0.0893 (inactive); in assay [6] it was 0.175 (inactive).

For the compound `COC(=O)[C@@]1(Cc2ccccc2)[C@H]2c3cc(C(=O)N(C)C)n(Cc4ccsc4Br)c3C[C@H]2CN1C(=O)c1ccccc1`, the results for the composite z-score in assay [1] and in assay [2] were 0.274 (inactive) and 0.116, respectively. The z-score in assay [3] is -1.51; in assay [4] it was -4.23 (inactive); in assay [5], 0.567 (inactive); in assay [6], 0.0591 (inactive).

On to `COc1cc(COC(C)=O)ccc1OC(C)=O`, for which the composite z-score is -0.603 (inactive) in assay [1] and 0.213 in assay [2]. Also, the z-score in assay [3] was 0.287; in assay [4], 0.579 (inactive); in assay [5], -1.08 (inactive); in assay [6], -1.53 (inactive).
